The full list was thinned out, with hits kept by preference.
12-LOX inh = inhibitors of human 12S-lipoxygenase ALOX12 | P18054 | AID 1671190 | purified 12hLO, xylenol orange hydroperoxide absorbance | Potency, µM (top dose mostly 108 µM), for inactives: at the highest dose activity change, negative = inhibition, usual class: inhibitors | 1.1% of 580,000 active; also: potency is read from the fitted curve at half-maximal effect
Target sequence (P18054 whole entry, looked up): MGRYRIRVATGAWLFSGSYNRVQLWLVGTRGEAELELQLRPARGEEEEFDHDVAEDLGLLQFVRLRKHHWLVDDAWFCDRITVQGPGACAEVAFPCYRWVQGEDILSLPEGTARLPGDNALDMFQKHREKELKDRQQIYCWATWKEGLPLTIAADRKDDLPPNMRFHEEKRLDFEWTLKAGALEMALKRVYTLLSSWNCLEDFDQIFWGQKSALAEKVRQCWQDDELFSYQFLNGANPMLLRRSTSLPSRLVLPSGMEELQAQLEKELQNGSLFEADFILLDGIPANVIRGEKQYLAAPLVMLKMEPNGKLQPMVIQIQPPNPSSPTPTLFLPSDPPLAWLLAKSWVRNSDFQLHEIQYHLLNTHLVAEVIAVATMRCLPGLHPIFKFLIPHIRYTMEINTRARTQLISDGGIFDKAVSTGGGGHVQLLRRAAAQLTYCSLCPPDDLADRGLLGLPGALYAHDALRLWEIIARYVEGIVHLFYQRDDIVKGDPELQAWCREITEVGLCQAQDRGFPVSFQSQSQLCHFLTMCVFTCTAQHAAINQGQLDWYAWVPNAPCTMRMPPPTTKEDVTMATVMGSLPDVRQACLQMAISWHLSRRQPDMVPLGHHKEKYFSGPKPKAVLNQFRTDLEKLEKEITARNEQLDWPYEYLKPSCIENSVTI
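Purified human 12hLO (150 nM final) in 25 mM Hepes, 0.01% Triton X-100, pH 7.0 was preincubated 15 min at room temperature with compound. Then 40 uM arachidonic acid was added, 30 min. Hydroperoxide was read by Fe-XO absorbance ratio 573/405 nm.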
IL1B secr inh = inhibitors of inflammasome signaling (IL-1 beta secretion); THP-1 LPS/ATP IL-1B secretion, AlphaLISA, 16 h; hits give low values; activity change, % at 57.5 µM; 4.7% of 360,000 active; in the data active = activity change below about -50%; inconclusive = mostly about -30% to -49%
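THP-1 cells pretreated 1 hr with compounds (up to 57.5 uM final), then stimulated with LPS (250 ng/mL final) plus ATP (1.25 mM final); secreted IL-1B measured by AlphaLISA after 16 hr, decreased signal indicating inhibition.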
HT1080 IDH1KD tx = kills HT-1080 cells with IDH1 knockdown. HT-1080 IDH1 knockdown viability, ATP luminescence, 48 h. Potency, µM (highest dose often 46.1 µM), inactives show at the top dose activity, negative = toxicity, actives largely listed as cytotoxic. 2% of 360,000 active. AID 686971;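 also: potency is read from the fitted curve at half-maximal effect; 0% = DMSO wells and -100% = cell-free medium wells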
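Cytotoxicity counter-line: IDH1KD HT-1080, 48 h, CellTiter-Glo. Curves classed by r2, magnitude and activity.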
DT40 TDP1 no CPT = qHTS for Inhibitors of human tyrosyl-DNA phosphodiesterase 1 (TDP1): qHTS in cells in absence of CPT; 15% of 420,000 active; Potency, µM (series often up to 46.2 µM), for inactives: at the top dose activity change, negative = growth inhibition, most hits filed as inhibitors; DT40 Tdp1-/- hTDP1 cells, no CPT, ATP luminescence, 48 h; AID 686978, 2013; also: potency is read from the fitted curve at half-maximal effect; nearly all actives have a fitted effect of over 55% in size
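No-CPT arm: Tdp1-/-;hTDP1 DT40 cells (400/well) plus compounds, incubated ≥48 hr at 37 °C. Readout CellTiter-Glo luminescence.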
DT40 TDP1 CPT = growth inhibition of DT40 Tdp1-/-;hTDP1 cells with camptothecin (screen for TDP1 inhibitors) | chicken DT40 Tdp1-/-;hTDP1 cells + 20 nM CPT, ATP luminescence, 48 h | Potency, µM (top dose mostly 46.2 µM), inactives show top-dose activity change, negative = growth inhibition, most hits filed as inhibitors | 12% of 420,000 active | AID 686979; also: potency is read from the fitted curve at half-maximal effect; nearly all actives have a fitted effect of over 55% in size
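Chicken DT40 Tdp1-/- cells stably complemented with human TDP1 were seeded at 400 cells/well in medium containing 20 nM camptothecin, exposed to pin-transferred compounds, and grown at 37 °C for at least 48 hr. Viability was read as ATP luminescence.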
HT1080-NT tox = kills 2HG-producing HT-1080-NT fibrosarcoma cells. HT-1080-NT fibrosarcoma viability, CellTiter-Glo ATP luminescence, 48 h. Potency, µM (series often up to 46.1 µM), for inactives: at the highest dose activity, negative = less viability, hits mostly cytotoxic. AID 686970. 1.6% of 360,000 active;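 also: NT is the 2HG producing partner of a matched IDH1 knockdown line; potency is read from the fitted curve at half-maximal effect; 0% = DMSO-treated cells and -100% = media-only wells without cells; nearly all actives have a fitted effect of over 55% in size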
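Viability by CellTiter-Glo luminescence after 48 h compound exposure at 37C of HT-1080-NT cells (750/well, RPMI, 5% FBS). % activity scaled between DMSO wells and medium-only wells, then curve-fitted and categorized by curve class.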
The depositor's hits bear a star; ? = inconclusive; · = no result given; [ ] = another dose, or the depositor's remark. Unless noted, calls follow the shape of the dose curve; as a rule, active = well fitted curve in the direction sought with a large enough effect; inconclusive = small, poorly fitted or top-dose-only effect, or another doubt; inactive = no such curve, though single readings can be large; an effect the other way counts as inactive or inconclusive. Unless noted, % is scaled to controls: 0 for no effect and ±100 for the full control effect.

SMILES | 12-LOX inh | IL1B secr inh | HT1080 IDH1KD tx | DT40 TDP1 no CPT | DT40 TDP1 CPT | HT1080-NT tox
C[C@H](O)[C@@H]1C(=O)N2CCc3c([nH]c4ccccc34)[C@@H]2C[C@@H]1N(C)C(=O)Nc1ccccc1 | -11% | -10 | -23% | ? | -24% | -10%
O=C(Nc1ccccc1O)c1cccc(NC(=O)c2ccco2)c1 | -6% | 57 | -10% | 13µM* | 21µM* | 8%
Cc1cc(=O)n(Cc2ccccc2)c(O)c1C#N | 18µM* | -3 | 13% | -13% | -2% | 13%
O=C(NCc1ccco1)c1ccc2c(c1)N(Cc1ccc(Cl)cc1)C(=O)c1ccccc1S2=O (stereo not given) | ? | · | · | 18µM* | ? | ·
N#Cc1nc(-c2ccc(F)cc2)oc1N1CCN(C(=O)c2ccccc2F)CC1 | -14% | · | · | · | · | ·
CCc1cnc(C)nc1N1CCC(=O)N(Cc2ccc(F)cc2)C(C(C)C)C1 (stereo not given) | 12% | · | · | · | · | ·
COc1c(N2CCN(C(=S)NCc3ccccc3)C(C)C2)c(F)cc2c(=O)c(C(=O)O)cn(C3CC3)c12 (stereo not given) | 0% | -7 | 18µM* | 23µM* | ? | ?
CCc1ccc(-c2noc(CSc3nnc(-c4ccccc4OC)n3CC)n2)cc1 | 17% | · | · | · | · | ·
Cn1nc(C(=O)Nc2c(-c3ccccc3)nc3sccn23)c2ccccc2c1=O | 0% | 32 | 10% | 13µM* | 21µM* | 8%
COc1ccc(/C=C2\SC(=O)N(CCC(=O)N3CCN(C)CC3)C2=O)cc1 | -17% | 0 | 8% | ? | -26% | 30%
COC(=O)COc1ccc2c(=O)c(-c3csc(C)n3)coc2c1 | 38% | · | · | · | · | ·
COc1cccc(C2CC(=O)Nc3nc(N)sc32)c1OCc1ccc(F)cc1 (stereo not given) | 2µM* | · | · | · | · | ·
O=C(Nc1cccc(-c2nc3ccccc3o2)c1)c1cccnc1 | -16% | 11 | -6% | 21µM* | ? | -11%
Cc1c(-c2ccccc2)[nH]c2c(CNC(=O)CCc3nncn3C)cc(Cl)cc12 | 50% | · | · | · | · | ·
COCCCNc1ncnc2sc3c(c12)CCN(Cc1cccnc1)C3 | 244% | · | · | · | · | ·
COc1ccc(/C=C/C(=O)Nc2c(C)nn(C)c2C)cc1COc1ccc(Cl)cc1Br | 6% | ? | -7% | ? | 18µM* | 24%
C[C@@H]1CC=C[C@@H]2[C@H]1C(=O)N(Cc1ccccc1)[C@H]2c1cccc(Br)c1 | ? | 28 | 0% | ? | ? | 9%
COc1ccc(-c2csc(/C(C#N)=C\c3ccc(O)c([N+](=O)[O-])c3)n2)cc1OC | -16% | 11 | ? | ? | ? | 1%
COc1ccccc1NS(=O)(=O)c1cccc(NC(=O)c2ccc3ccccc3n2)c1 | -19% | 14 | 2% | 16µM* | 21µM* | 0%
CCOc1ccc(CNC(=O)c2cc3c(=O)n(C)c4ccccc4c3s2)cc1 | -17% | · | · | 2.6µM* | 9.2µM* | ·
COc1ccc(C(=O)N2CC[C@H]3COC(=O)N3c3ccccc3C2)cc1 | 5%[176 µM] | · | · | · | · | ·
Fc1ccc(/C=N/n2c(C3CCCCC3)n[nH]c2=S)cc1 | ? | -2 | 10% | 0% | 0% | 11%
CCCCN1C(=O)C(NC(=O)c2ccc(C(C)(C)C)cc2)(C(F)(F)F)C(C(=O)OC)=C1C (stereo not given) | -5% | · | · | 23µM* | ? | ·
CC(=O)c1ccc(OCC(=O)N(CCC2=CCCCC2)c2c(N)n(Cc3ccccc3)c(=O)[nH]c2=O)cc1 | -30% | 1 | -1% | ? | 23µM* | 0%
CCn1c(SCC(=O)Nc2nc(-c3ccccc3)cs2)nnc1-c1ccccc1 | 1% | -63* | ? | ? | ? | ?
SMILES | 12-LOX inh | IL1B secr inh | HT1080 IDH1KD tx | DT40 TDP1 no CPT | DT40 TDP1 CPT | HT1080-NT tox
O=[N+]([O-])c1ccc(S(=O)(=O)CC2CSc3nc4ccccc4n32)cc1 (stereo not given) | 6% | 57 | -10% | 12µM* | 13µM* | 0%
CC(NC(=O)CCSc1nc(-c2ccc3c(c2)OCO3)cc(C(F)(F)F)n1)c1ccccc1 (stereo not given) | -20% | 13 | -11% | ? | 23µM* | -1%
COc1cccc(/C=N/NC(=O)c2ccccc2N(Cc2ccccc2)S(=O)(=O)c2ccccc2)c1OC | 1% | -5 | -9% | 18µM* | 23µM* | -2%
O=C(c1cccc(Cl)c1)N1CCC2CC1c1cc(-c3ccccc3)ccc12 (stereo not given) | ? | 2 | -13% | ? | ? | -4%
CN1CCN(C(=S)c2cn(Cc3cccc(F)c3)c3ccccc23)CC1 | -11% | 1 | -21% | 21µM* | ? | -19%
Cc1cc(NCCN(C)C)n2nc(-c3cccs3)cc2n1 | 28% | -100* | -8% | -24% | -8% | -2%
N#Cc1ccc(CN2CCC(c3ccnn3CCO)CC2)cc1 | -4% | · | · | · | · | ·
NC(c1csc(NC(=O)c2cccc(OC(F)(F)F)c2)n1)c1ccccc1Cl (stereo not given) | ? | -12 | ? | 5.8µM* | 4.1µM* | 23µM*
COc1ccc(NC(=O)c2oc3ccccc3c2NC(=O)Cc2coc3c(C)c(C)ccc23)cc1 | 8% | · | · | ? | ? | ·
O=C(N[C@@H]1C/C=C\C[C@H](CC(=O)N(CCO)Cc2ccccc2)C(=O)N[C@@H](Cc2ccccc2)COC1=O)OCC1c2ccccc2-c2ccccc21 | 0% | 17 | -12% | 16µM* | 16µM* | -10%
COc1ccccc1-c1cc(NC=O)c2ncc(-c3cccc(C(F)(F)F)c3)n2c1 | -30% | -7 | -6% | 18µM* | ? | -9%
Cc1onc(-c2ccccc2)c1-c1nnc(CSc2nnnn2C2CCCC2)o1 | -42% | · | · | · | · | ·
O=C(CNC(=O)C(c1ccccc1)c1ccccc1)N/N=C/c1ccc(O)cc1O | 0% | 234 | 7.3µM* | 6.5µM* | 5.8µM* | ?
COc1ccc(/C=N/OCC(=O)NC(c2ccccc2)c2ccccc2)cc1OC | -2% | 0 | -14% | 6.5µM* | 5.2µM* | -7%
CCc1ccc(S(=O)(=O)N(C(=O)c2ccncc2)c2ccc(OC(=O)c3ccncc3)cc2)cc1 | ? | -61* | -4% | ? | ? | -13%
O=C(c1ccc(F)cc1)C1CCN(C(=O)NCc2ccccc2)CC1 | -5% | -5 | -1% | 23µM* | 16µM* | -14%
C=C(C)Cn1c(SCC(=O)Nc2ccccc2C)nc2sc3c(c2c1=O)CCCC3 | -18% | · | · | ? | ? | ·

Screening data deposited in PubChem BioAssay by National Center for Advancing Translational Sciences (NCATS).
